Reference: PubChem BioAssay (Tox21)
A number with no mark means an inactive call. Calls of active or inactive are those of the source. Calls follow the shape of the full dose curve. Starred links: 1 amine or outer side, 2 acyl side, 3 side chain; linkers in the order of their positions; H or OH if unused. Positions of bridges follow the written chain, without caps; N, C: chain ends. Non-standard residues stand in square brackets, D forms with d. Residues, ends and D or L forms follow the SMILES beside them. Chains are numbered I, II in the order given. Actinocin(9to1) = Cc1c2oc3c(C)ccc(C(=O)[*:1])c3nc-2c(C(=O)[*:2])c(N)c1=O; NMeV = CN[C@H](C(=O)O)C(C)C; Sar = CNCC(=O)O

Target: Acetylcholinesterase (Homo sapiens) (UniProt P22303)
Assay: Acetylcholinesterase (AChE) small molecule antagonists: enzyme-based qHTS assay with human liver microsomes (AID 1347399); also: nearly all actives have a fitted effect of over 60% in size
Conditions: Potency: qHTS inhibition; outcome: qHTS inhibition; series mostly up to 115 µM; activity change, negative = inhibition: at the top concentration
Outline: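 Recombinant human AChE (50 mU/mL in the enzyme mix) and human liver microsomes (0.25 mg/mL final) were preincubated with compound and NADPH (0.25 mg/mL final) for 30 min at 37 C. Acetylthiocholine/DTNB was then added; thiocholine was read colorimetrically after 10 min at room temperature.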
% is scaled to controls: 0 for no effect and ±100 for the full control effect.

Sequence of Acetylcholinesterase (Homo sapiens) (P22303 whole entry, looked up): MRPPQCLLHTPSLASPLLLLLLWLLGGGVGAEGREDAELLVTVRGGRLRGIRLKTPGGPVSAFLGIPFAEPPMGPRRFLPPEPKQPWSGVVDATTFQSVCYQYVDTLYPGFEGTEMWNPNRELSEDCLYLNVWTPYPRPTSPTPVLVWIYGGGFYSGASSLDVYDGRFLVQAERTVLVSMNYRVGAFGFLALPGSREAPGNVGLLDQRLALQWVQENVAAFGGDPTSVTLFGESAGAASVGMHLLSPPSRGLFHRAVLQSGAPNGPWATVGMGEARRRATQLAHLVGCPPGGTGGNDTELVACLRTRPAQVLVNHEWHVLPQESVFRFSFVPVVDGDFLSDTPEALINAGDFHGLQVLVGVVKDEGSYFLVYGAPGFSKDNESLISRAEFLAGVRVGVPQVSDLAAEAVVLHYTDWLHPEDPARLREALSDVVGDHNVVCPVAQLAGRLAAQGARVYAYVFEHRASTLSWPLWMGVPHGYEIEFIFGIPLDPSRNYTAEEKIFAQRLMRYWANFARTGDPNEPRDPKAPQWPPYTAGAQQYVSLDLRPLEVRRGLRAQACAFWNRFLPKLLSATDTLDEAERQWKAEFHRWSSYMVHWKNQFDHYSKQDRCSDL

| SMILES | Potency | activity change, negative = inhibition | outcome |
| --- | --- | --- | --- |
| CC(=O)Nc1cccc(O)c1 | inactive |  |  |
| C=CC(=O)OCCOCCOCCOCCOC(=O)C=C | inactive |  |  |
| O=C=NCCCCCCN=C=O | inactive |  |  |
| CCN=C1C=CC(=C(c2ccc(N(CC)CC)cc2)c2ccc(N(CC)CC)cc2)c2ccccc21 |  | 2.97% |  |
| CC(C)(O)CCc1ccccc1 |  | -1.35% |  |
| Cc1ccc(C(C)C)cc2c(C)ccc1-2 |  | 1.53% [at 53 µM] |  |
| O=[N+]([O-])c1ccccc1C(F)(F)F | inactive |  |  |
| CCCCC/C=C\C/C=C\CCCCCCCC(=O)OC | inactive |  |  |
| CC(=O)OC/C=C(\C)CC/C=C(\C)CCC=C(C)C | inactive |  |  |
| Cc1c(C(C)C)c(=O)n(-c2ccccc2)n1C |  | -0.655% [at 53 µM] |  |
| CN(C)CCOC(c1ccccc1)c1ccc(Br)cc1 (stereo not given) |  | 0.443% [at 53 µM] |  |
| CCS(=O)(=O)c1ccc(OC)c(C(=O)OC)c1 |  | 0.295% [at 53 µM] |  |
| CCOC(OCC)OCC |  | 0.688% |  |
| COc1cc(O)cc(O)c1 |  | -1.51% [at 53 µM] |  |
| O=C(Cl)c1ccc(C(=O)Cl)cc1 | inactive |  |  |
| Cc1c(Cl)c(=O)oc2cc(O)ccc12 |  | 1.13% |  |
| CC(C)(C)C(=O)CCc1ccc(Cl)cc1 |  | -0.0801% |  |
| CC1=C(O)C(=O)OC1C (stereo not given) |  | -0.729% |  |
| CC(CC(C#N)(c1ccccc1)C(C)C)N(C)C (stereo not given) |  | -2.35% [at 53 µM] |  |
| O=C(O)c1cccc(C[C@@H]2COc3ccc(OCc4nc5cc(F)ccc5s4)cc3[C@@H]2O)c1 |  | -1.59% |  |

| SMILES | Potency | activity change, negative = inhibition | outcome |
| --- | --- | --- | --- |
| CCCc1cc(C(N)=S)ccn1 |  | 2.35% [at 53 µM] |  |
| O=C1CCCc2ccccc21 |  | -1.14% |  |
| Nc1cccc(N)n1 | inactive |  |  |
| CC(C)CC(=O)CC(C)CC(C)C (stereo not given) | inactive |  |  |
| CCCCCNCCCCC | inactive |  |  |
| C#CCN[C@@H]1CCc2ccccc21 |  |  | inactive |
| C(=C(c1ccccc1)c1ccccc1)c1ccccc1 |  | 0.382% |  |
| CC(C)CCO |  | -0.012% |  |
| CCCCCN(CCCOC)C(=O)C(CCC(=O)O)NC(=O)c1ccc(Cl)c(Cl)c1 (stereo not given) |  | 0.818% [at 53 µM] |  |
| CC(CO)c1ccccc1 (stereo not given) |  | 0% |  |
| O=S(=O)(Oc1ccc(Cl)cc1)c1ccccc1 |  | 1.98% |  |
| O=C(c1ccccc1)c1ccc2n1CCC2C(=O)O (stereo not given) |  | 0.239% [at 53 µM] |  |
| CC(C)COC(=O)c1ccccc1 |  | -0.153% |  |
| CC(=O)CCC(C)C | inactive |  |  |
| O=C(Nc1ccccc1)OCC(CN1CCCCC1)OC(=O)Nc1ccccc1 (stereo not given) |  | 0.18% [at 53 µM] |  |
| C[C@H](CCC(=O)O)[C@H]1CC[C@H]2[C@@H]3CC[C@@H]4C[C@H](O)CC[C@]4(C)[C@H]3CC[C@]12C | inactive |  |  |
| Cc1c2oc3c(C)ccc(C(=O)N[C@@H]4C(=O)N[C@H](C(C)C)C(=O)N5CCC[C@H]5C(=O)N(C)CC(=O)N(C)[C@@H](C(C)C)C(=O)O[C@@H]4C)c3nc-2c(C(=O)N[C@@H]2C(=O)N[C@H](C(C)C)C(=O)N3CCC[C@H]3C(=O)N(C)CC(=O)N(C)[C@@H](C(C)C)C(=O)O[C@@H]2C)c(N)c1=O (I: T[dV]P[Sar][NMeV] / II: T[dV]P[Sar][NMeV]; ester I:1-I:C, II:1-II:C; linker I:N-II:N via Actinocin(9to1)) | inactive |  |  |
| CCCCC(CC)COC(=O)/C=C/c1ccc(OC)cc1 (stereo not given) | inactive |  |  |
| O=C1[C@H](CC[C@H](O)c2ccc(F)cc2)[C@@H](c2ccc(O)cc2)N1c1ccc(F)cc1 |  | -0.507% [at 53 µM] |  |
| CC(=O)CC/C=C(\C)CCC=C(C)C | inactive |  |  |
